The results in this text go back to PubChem BioAssay (NCI).

Compounds without any hit were thinned out: in the full panel of roughly 79,000, 15% have a hit. A number with no mark means an inactive call. Activity calls are given as the source filed them. No stated cut-off is given here; in the data, active means growth inhibition above about 70%; inactive means the rest.

Test [1] can be described thus: NCI Yeast Anticancer Drug Screen. Data for the rad50 strain (AID 155).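 Further: 0% = growth of vehicle-only cultures of the same strain.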 The following applies: S. cerevisiae rad50 strain growth inhibition, active compounds read high. Put shortly: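 Yeast carrying a defined DNA repair defect were exposed to test compounds, and growth was compared with vehicle-treated controls to give percent inhibition.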
The nature of test [2]: NCI Yeast Anticancer Drug Screen. Data for the mec2-1 strain (AID 157). The following applies: S. cerevisiae mec2-1 strain, active compounds read high. Put shortly:
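mec2-1 yeast strain, carrying an alteration in DNA damage repair or cell cycle control, was exposed to compounds; growth inhibition was measured relative to vehicle-treated controls.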

Test [3] can be described thus: NCI Yeast Anticancer Drug Screen. Data for the sgs1 mgt1 strain (AID 161).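 Further: 0% = growth of cultures given vehicle only.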 The following applies: S. cerevisiae sgs1 mgt1 strain, active compounds read high. The procedure, abridged: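 Yeast cells carrying a defined DNA-repair defect were exposed to test compounds. Growth inhibition was measured relative to vehicle-treated controls.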
A short description of test [4]: NCI Yeast Anticancer Drug Screen. Data for the cln2 rad14 strain (AID 165).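 Further: 0% = growth equal to vehicle treated cultures.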 The following applies: S. cerevisiae cln2 rad14 strain, active compounds read high. Put shortly: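 Yeast carrying cln2 and rad14 alterations (cell cycle control and DNA damage repair) were exposed to compounds. Growth inhibition was measured against vehicle-treated controls.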
The nature of test [5]: NCI Yeast Anticancer Drug Screen. Data for the bub3 strain (AID 167). The following applies: S. cerevisiae bub3 mutant strain, active compounds read high. Put shortly: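 Compounds were applied to a genetically altered yeast strain carrying a cell-cycle control defect. Growth inhibition was scored against vehicle-treated controls.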
Test [6] is described as follows: NCI Yeast Anticancer Drug Screen. Data for the mlh1 rad18 strain (AID 175). The following applies: S. cerevisiae mlh1 rad18 strain growth inhibition, active compounds read high. The procedure, abridged: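 Growth inhibition of the yeast strain was measured after compound exposure and expressed relative to vehicle-treated controls. The strain carries defined defects in DNA damage repair.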

The mark [7] stands for this setting: at 5.0 µM (retest, dose inferred, filed as 0.5).
Where [8] appears, read: at 50.0 µM (retest, dose inferred, filed as 5.0).

In the case of `CCCCCCCCC(N)CCCCCCCC`, the growth inhibition is 99% (active) in test [1] (setting [7]); 98% (active) in test [1] (setting [8]); 99% (active) in test [1] (at 50.0 µM); 100% (active) in test [2] (setting [7]); 99% (active) in test [2] (setting [8]); 99% (active) in test [2] (at 50.0 µM). For the same compound, the growth inhibition in test [3] (setting [7]) is 99% (active); in test [3] (setting [8]), 99% (active); in test [3] (at 50.0 µM) it was 46%; in test [4] (setting [7]), 96% (active); in test [4] (setting [8]), 99% (active); in test [4] (at 50.0 µM) it was 98.8% (active). In addition, the growth inhibition in test [5] (setting [7]) is 99% (active); in test [5] (setting [8]) it was 98% (active); in test [5] (at 50.0 µM), 99.2% (active); in test [6] (setting [7]), 99% (active); in test [6] (setting [8]) it was 98% (active); in test [6] (at 50.0 µM), 99.5% (active).

As for `O=C(CCC(NC(=O)OCc1ccccc1)C(=O)OCc1ccccc1)NC(CSCc1ccccc1)C(=O)NCC(=O)Oc1c(Cl)c(Cl)c(Cl)c(Cl)c1Cl` (stereo not given), the growth inhibition was 8% in test [1] (setting [7]); 51% in test [1] (setting [8]); 31% in test [1] (at 50.0 µM); 9% in test [2] (setting [7]); 32% in test [2] (setting [8]); 28.8% in test [2] (at 50.0 µM). The growth inhibition in test [3] (setting [7]) is 7%; in test [3] (setting [8]), 35%; in test [3] (at 50.0 µM) it was 64.2%; in test [4] (setting [7]) it was -7%; in test [4] (setting [8]) it was 48%; in test [4] (at 50.0 µM), 45%. Besides, the growth inhibition in test [5] (setting [7]) was 3%; in test [5] (setting [8]), 59%; in test [5] (at 50.0 µM) it was 18.8%; in test [6] (setting [7]), 8%; in test [6] (setting [8]) it was 54%; in test [6] (at 50.0 µM) it was 60.7%.

Regarding `O=C1N(Cc2ccccc2)CC1(c1ccccc1)C1CCCCC1O` (stereo not given), the growth inhibition in test [1] (setting [7]) was -1%; in test [1] (setting [8]), 96% (active); in test [1] (at 50.0 µM), -18.1%; in test [2] (setting [7]) it was -5%; in test [2] (setting [8]), 49%; in test [2] (at 50.0 µM), 7.8%. Further, the growth inhibition was -3% in test [3] (setting [7]); 82% (active) in test [3] (setting [8]); 35.5% in test [3] (at 50.0 µM); -8% in test [4] (setting [7]); 84% (active) in test [4] (setting [8]); 6.9% in test [4] (at 50.0 µM). In addition, the growth inhibition in test [5] (setting [7]) is -2%; in test [5] (setting [8]) it was 93% (active); in test [5] (at 50.0 µM), 65.6%; in test [6] (setting [7]) it was -2%; in test [6] (setting [8]), 93% (active); in test [6] (at 50.0 µM), 4.1%.

As for `c1ccc2c(c1)nc1cc(NC3CCCCC3)c(=NC3CCCCC3)cc-1n2C1CCCCC1`, the growth inhibition in test [1] (setting [7]) is 8%; in test [1] (setting [8]), 4%; in test [1] (at 50.0 µM), 44.5%; in test [2] (setting [7]), 0%; in test [2] (setting [8]), 5%; in test [2] (at 50.0 µM), 37.6%. In addition, the growth inhibition in test [3] (setting [7]) is -7%; in test [3] (setting [8]) it was 2%; in test [3] (at 50.0 µM), 42.8%; in test [4] (setting [7]), -1%; in test [4] (setting [8]), -13%; in test [4] (at 50.0 µM), 23.3%. The growth inhibition was -3% in test [5] (setting [7]); 16% in test [5] (setting [8]); 39.8% in test [5] (at 50.0 µM); 0% in test [6] (setting [7]); -49% in test [6] (setting [8]); 16.6% in test [6] (at 50.0 µM).

`CC12C=C3CC(OC(=O)c4ccccc4)CCC3(O1)c1ccccc12` (stereo not given): the growth inhibition was 2% in test [1] (setting [7]); 69% in test [1] (setting [8]); 84.8% (active) in test [1] (at 50.0 µM); -1% in test [2] (setting [7]); 77% (active) in test [2] (setting [8]); 91.5% (active) in test [2] (at 50.0 µM). Further, the growth inhibition in test [3] (setting [7]) is 1%; in test [3] (setting [8]), 80% (active); in test [3] (at 50.0 µM) it was 90.1% (active); in test [4] (setting [7]), 3%; in test [4] (setting [8]) it was 2%; in test [4] (at 50.0 µM), 10.1%. In addition, the growth inhibition in test [5] (setting [7]) was 4%; in test [5] (setting [8]), 76% (active); in test [5] (at 50.0 µM), 79.3% (active); in test [6] (setting [7]), 1%; in test [6] (setting [8]), 76% (active); in test [6] (at 50.0 µM), 76% (active).

As to `ON=C1Cc2ccccc2-c2ccccc2C1`, the growth inhibition was 2% in test [1] (setting [7]); 1% in test [1] (setting [8]); -23% in test [1] (at 50.0 µM); 2% in test [2] (setting [7]); 5% in test [2] (setting [8]); -11.1% in test [2] (at 50.0 µM). The growth inhibition in test [3] (setting [7]) is 8%; in test [3] (setting [8]), 4%; in test [3] (at 50.0 µM), -3.3%; in test [4] (setting [7]), 1%; in test [4] (setting [8]), 7%; in test [4] (at 50.0 µM), 39.2%. Besides, the growth inhibition is -5% in test [5] (setting [7]); 1% in test [5] (setting [8]); 6.1% in test [5] (at 50.0 µM); -3% in test [6] (setting [7]); -2% in test [6] (setting [8]); 17.1% in test [6] (at 50.0 µM).

Turning to `OCC(O)C(O)C(/C=N/Nc1ccccc1)=N/Nc1ccccc1` (stereo not given), the growth inhibition in test [1] (setting [7]) was 11%; in test [1] (setting [8]), 45%; in test [1] (at 50.0 µM), 44%; in test [2] (setting [7]), 7%; in test [2] (setting [8]) it was 32%; in test [2] (at 50.0 µM), 13.7%. Moreover, the growth inhibition was 10% in test [3] (setting [7]); 57% in test [3] (setting [8]); 47.4% in test [3] (at 50.0 µM); 51% in test [4] (setting [7]); 38% in test [4] (setting [8]); 13.4% in test [4] (at 50.0 µM). Also, the growth inhibition in test [5] (setting [7]) is 6%; in test [5] (setting [8]), -65%; in test [5] (at 50.0 µM), -5.35%; in test [6] (setting [7]), 2%; in test [6] (setting [8]), 61%; in test [6] (at 50.0 µM), 60.4%.

For `O=CNC(CCCC(=O)O)Cc1cc2ccccc2c2ccccc12` (stereo not given), the growth inhibition in test [1] (setting [7]) is 5%; in test [1] (setting [8]) it was 17%; in test [1] (at 50.0 µM) it was 94.5% (active); in test [2] (setting [7]), 13%; in test [2] (setting [8]), 31%; in test [2] (at 50.0 µM), 95% (active). Besides, the growth inhibition is 5% in test [3] (setting [7]); 11% in test [3] (setting [8]); 95.6% (active) in test [3] (at 50.0 µM); 7% in test [4] (setting [7]); 22% in test [4] (setting [8]); 93.7% (active) in test [4] (at 50.0 µM). Besides, the growth inhibition was -8% in test [5] (setting [7]); -4% in test [5] (setting [8]); 94.8% (active) in test [5] (at 50.0 µM); -3% in test [6] (setting [7]); 9% in test [6] (setting [8]); 94.5% (active) in test [6] (at 50.0 µM).

Consider `CC(C)c1ccc2c(c1)CC[C@@H]1[C@](C)(CO)CCC[C@]21C`, for which the growth inhibition in test [1] (setting [7]) is 4%; in test [1] (setting [8]) it was 94% (active); in test [1] (at 50.0 µM), 34.8%; in test [2] (setting [7]), 4%; in test [2] (setting [8]), 94% (active); in test [2] (at 50.0 µM), 89.8% (active). For the same compound, the growth inhibition in test [3] (setting [7]) was 0%; in test [3] (setting [8]) it was 99% (active); in test [3] (at 50.0 µM) it was 43.2%; in test [4] (setting [7]), 2%; in test [4] (setting [8]), 96% (active); in test [4] (at 50.0 µM) it was 68.2%. Besides, the growth inhibition was -3% in test [5] (setting [7]); 95% (active) in test [5] (setting [8]); 89.1% (active) in test [5] (at 50.0 µM); -16% in test [6] (setting [7]); 95% (active) in test [6] (setting [8]); 97.3% (active) in test [6] (at 50.0 µM).

Turning to `N#CC(C(=O)CCc1nc2ccccc2[nH]1)c1c(Cl)cccc1Cl` (stereo not given), the growth inhibition in test [1] (setting [7]) was -14%; in test [1] (setting [8]), 19%; in test [1] (at 50.0 µM), -21.2%; in test [2] (setting [7]), 4%; in test [2] (setting [8]) it was 12%; in test [2] (at 50.0 µM) it was 8.05%. The growth inhibition was 7% in test [3] (setting [7]); 2% in test [3] (setting [8]); 19.6% in test [3] (at 50.0 µM); -5% in test [4] (setting [7]); 3% in test [4] (setting [8]); -30.1% in test [4] (at 50.0 µM). The growth inhibition in test [5] (setting [7]) was -2%; in test [5] (setting [8]) it was 6%; in test [5] (at 50.0 µM) it was 6.75%; in test [6] (setting [7]) it was -1%; in test [6] (setting [8]) it was 0%; in test [6] (at 50.0 µM), 16.1%.
